# Experimental data as given in the supplement of paper PMC12024529.
# Tested on: HEK293 WT BDD-FVIII-Gluc
# Assay: secreted FVIII-Gluc luciferase Z-score vs DMSO control; higher = more FVIII-Gluc secretion
# Conditions: 5 µM
# Procedure: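 Natural plant-compound library (480 compounds, ST catalogue IDs) screened on HEK293 cells stably expressing WT BDD-FVIII-Gaussia luciferase fusion at 5 µM. Secreted Gluc activity in the medium is given as a Z-score relative to DMSO controls.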
row,SMILES,secreted FVIII-Gluc luciferase Z-score
1,O=C(O)C1OC(O)C(O)C(O)C1O (centres undefined),0.395
2,COc1ccc2oc(-c3cccc(OC)c3OC)cc(=O)c2c1,0.436
3,C[C@H](CCC(=O)O)[C@H]1CC[C@H]2[C@@H]3CC[C@@H]4C[C@H](O)CC[C@]4(C)[C@H]3CC[C@]12C,1.27
4,Cc1ccc2oc(-c3ccccc3)cc(=O)c2c1,0.845
5,COc1ccc2c3c1OC1C(O)C=CC(C=C2)C31CCN(C)C (centres undefined),-0.171
6,CCC(=O)OCC(=O)[C@@]1(OC(=O)CC)[C@@H](C)C[C@H]2[C@@H]3CCC4=CC(=O)C=C[C@]4(C)[C@@]3(F)[C@@H](O)C[C@@]21C,3.76
7,C[C@H](C(=O)O)c1cccc(C(=O)c2ccccc2)c1,0.342
8,CN1CCc2cccc3c2C1Cc1ccc(O)c(O)c1-3 (centres undefined),-0.131
9,OC[C@H]1O[C@@H](OC[C@H]2O[C@@H](O)[C@H](O)[C@@H](O)[C@@H]2O)[C@H](O)[C@@H](O)[C@@H]1O,0.42
10,O=C1C=CC2=C3c4cc(O)c(O)cc4CC3(O)COC2=C1O (centres undefined),0.729
11,COc1ccc2c(c1OC)C(Cc1ccccc1)N1CCc3cc4c(cc3C1C2)OCO4 (centres undefined),0.496
12,CC(=O)O[C@H]1C(=O)[C@@]2(C)C([C@H](OC(=O)c3ccccc3)[C@]3(O)C[C@H](OC(=O)[C@@H](O)[C@@H](NC(=O)c4ccccc4)c4ccccc4)C(C)=C1C3(C)C)[C@]1(OC(C)=O)CO[C@@H]1C[C@@H]2O (some centres undefined),-3.56
13,COc1cc2c(cc1OC)-c1c(OC)c(OC)cc3ccnc(c13)C2=O,-0.583
14,O=c1cc(-c2cccc(O)c2)oc2c(O)c(O)ccc12,-0.194
15,COc1cc2c(cc1OC)C(=O)N(C)CC2,0.547
16,OCC1(O)OC[C@H](O)[C@@H](O)[C@@H]1O (some centres undefined),0.437
17,C[C@H]1[C@H]2CC[C@H]3[C@@H]4CC=C5C[C@@H](N(C)C)CC[C@]5(C)[C@H]4CC[C@]23CN1C,0.23
18,NC(Cn1ccc(=O)c(O)c1)C(=O)O (centres undefined),0.208
19,CC1(C)[C@@H](O)CC[C@]2(C)[C@H]3C(=O)C=C4[C@@H]5C[C@@](C)(C(=O)O)CC[C@]5(C)CC[C@@]4(C)[C@]3(C)CC[C@@H]12,0.00884
20,COC1C(O)C(O)C(O)C(O)C1O (centres undefined),0.358

row,SMILES,secreted FVIII-Gluc luciferase Z-score
1,C[S+]([O-])CCC(N)C(=O)O (centres undefined),1.1
2,O=c1cc(-c2ccc(O)c(O)c2)oc2cccc(O)c12,-0.512
3,NCCc1cnc[nH]1,0.378
4,CN1CCC[C@H]1c1cccnc1,0.197
5,O=c1ccn(C2OC(COP(=O)(O)O)C(O)C2O)c(=O)[nH]1 (centres undefined),0.638
6,O=c1cc(-c2ccccc2)oc2cc(O)cc(O)c12,0.596
7,Cc1ccc(C(=O)[C@@H]2[C@H]3C4COC(O4)C(=O)[C@@H]3[C@H]3C=Cc4ccccc4N32)cc1 (some centres undefined),-0.368
8,C/C(=C\CNc1ncnc2nc[nH]c12)CO,0.549
9,Nc1ncnc2c1ncn2[C@@H]1O[C@H](COP(=O)(O)OP(=O)(O)O)[C@@H](O)[C@H]1O,0.0418
10,CC1=CC(=O)C2CC1C2(C)C (centres undefined),0.115
11,COc1cc(CNC(=O)CCCC/C=C/C(C)C)ccc1O,-0.484
12,CN1C(CC(=O)c2ccccc2)CCC[C@H]1C[C@H](O)c1ccccc1 (some centres undefined),0.401
13,COc1ccc2[nH]cc(CCNC(C)=O)c2c1,0.108
14,COc1cc(C=O)ccc1O,0.374
15,COc1ccc([C@@H]2CC(=O)c3c(O)cc(O)cc3O2)cc1O,0.825
16,O=c1ccn([C@H]2C[C@H](O)[C@@H](CO)O2)c(=O)[nH]1,0.515
17,Cc1ncc(CO)c(C=O)c1O,1.01
18,COc1ccc(-c2coc3cc(O)ccc3c2=O)cc1,0.632
19,O=C(CCc1ccc(O)cc1)c1c(O)cc(O)cc1O,-0.769
